Out of some 66,000 compounds screened, about 960 (1.5%) showed an effect of 50% or more. The full list was thinned out, with strong results kept by preference.
System: Trypanosoma brucei
Test: Trypanosoma brucei 72 hour study
Type: functional, organism-based
Set-up: scale not given: in the data most compounds retested in dose-response had high values

O=C(NCc1cnn2cccnc12)C1CC2(CCNCC2)CN1 (configuration not stated)
Percent Effect (30 µM, 30.03 µM): 54.89%

O=C(O)C1CC2(CCN(c3nccc4ccccc34)CC2)CN1 (configuration not stated)
Percent Effect (30 µM, 30.03 µM): 23.73%

CN1CC2(CCNCC2)CC1C(=O)NCCCNc1cccnc1 (configuration not stated)
Percent Effect (30.3 µM, […]): -6.231%

COc1ncccc1CN1C[C@H]2CCN(c3ncccn3)C[C@H]2C1.O=C(O)C(F)(F)F
Percent Effect (30.3 µM, […]): -7.481%

OCC1N(Cc2ccco2)[C@H]2CC[C@]1(O)CC2 (some centres not stated)
Percent Effect (30.3 µM, […]): -9.73%

O=C(NCc1ccccn1)[C@]12COC[C@H]1CN(Cc1ccsc1)C2.O=C(O)C(F)(F)F.O=C(O)C(F)(F)F
Percent Effect (30.3 µM, […]): -46.8%

Cc1noc(C)c1CN1C[C@@H]2COC[C@@H](C(=O)N3CCCO3)[C@@H]2C1
Percent Effect (30.3 µM, […]): 79.91%

Cc1noc(C)c1CN1C[C@@H]2COC[C@H](C(=O)N3CCCO3)[C@@H]2C1
Percent Effect (30.3 µM, […]): -103.2%

Cc1cc(CN2C[C@@H]3COC[C@H](C(=O)N4CCCCO4)[C@@H]3C2)no1.O=C(O)C(F)(F)F
Percent Effect (30.3 µM, […]): -104.8%

O=C(Nc1cccnc1)[C@H]1CN(Cc2nccs2)C[C@H]2OCC[C@@H]12.O=C(O)C(F)(F)F.O=C(O)C(F)(F)F.O=C(O)C(F)(F)F
Percent Effect (30 µM, 30.03 µM): 6.623%

Cc1cccc(CN2C(=O)C[C@H]3[C@@H]2CCN3CC2CC2)n1.O=C(O)C(F)(F)F.O=C(O)C(F)(F)F
Percent Effect (30.3 µM, […]): 9.244%

CNC(=O)c1ccc2c(c1)C1(CCN(C(C)C)CC1)C(=O)N2.O=C(O)C(F)(F)F
Percent Effect (30.3 µM, […]): -29.31%

CCC1CNCc2cc3c(C)ccc(C)c3nc2O1 (configuration not stated)
Percent Effect (30.3 µM, […]): 58.28%

CCC1CNCc2cc3c(OC)ccc(OC)c3nc2O1 (configuration not stated)
Percent Effect (30.3 µM, […]): 8.287%

Cc1cccc(CN2CC[C@H]3OCC[C@@]3(C(=O)N3CCCO3)C2)n1.O=C(O)C(F)(F)F.O=C(O)C(F)(F)F
Percent Effect (30.3 µM, […]): -52.48%

O=C(O)C(F)(F)F.O=C(O)C(F)(F)F.O=C([C@H]1C[C@H]2OCC[C@H]2N(Cc2cccnc2)C1)N1CCCCO1
Percent Effect (30.3 µM, […]): -300.7%

O=C(C[C@@H]1COC[C@H]2CN(Cc3cccnc3)C[C@@H]12)NCC1CC1.O=C(O)C(F)(F)F.O=C(O)C(F)(F)F
Percent Effect (30.3 µM, […]): -16.86%

CC1CN(CCc2ccncc2)CCO1 (configuration not stated)
Percent Effect (30 µM, 30.03 µM): -38.53%

CN(c1ncccc1C#N)C1CCN(CCc2ccncc2)CC1
Percent Effect (30 µM, 30.03 µM): -5.163%

CCC1CCCCN1CCc1ccncc1 (configuration not stated)
Percent Effect (30.3 µM, […]): 96.43%

Fc1cccc(CN2CCC3(CCN3c3ncccn3)C2)c1.O=C(O)C(F)(F)F (configuration not stated)
Percent Effect (30.3 µM, […]): -29.27%

COCCN1CCC2(COCc3cnc(-c4ccccc4)nc32)C1.O=C(O)C(F)(F)F (configuration not stated)
Percent Effect (30.3 µM, […]): -55.77%

CCOC(=O)[C@@H]1[C@@H](c2ccccc2)CN2CCNC[C@H]12
Percent Effect (30.3 µM, […]): -24.8%

O=C1CSC(c2cccs2)c2cnn(C3CCCC3)c2N1 (configuration not stated)
Percent Effect (30 µM, 30.03 µM): 106.7%

O=C1CSC(c2ccc3c(c2)OCO3)c2cnn(C3CCCCC3)c2N1 (configuration not stated)
Percent Effect (30 µM, 30.03 µM): 6.351%

COC(=O)c1ccc(C2SCC(=O)Nc3c2cnn3C2CCCC2)cc1 (configuration not stated)
Percent Effect (30 µM, 30.03 µM): 9.206%

CN1CCN(S(=O)(=O)c2cccc(F)c2)Cc2cccnc21.O=C(O)C(F)(F)F
Percent Effect (30.3 µM, […]): -5.986%

COCCN1CCN(c2cccc(C)n2)Cc2ccc(C)nc21.O=C(O)C(F)(F)F.O=C(O)C(F)(F)F
Percent Effect (30.3 µM, […]): 60.56%

COCCN1CCN(c2ccc(C)nn2)Cc2ccc(C)nc21.O=C(O)C(F)(F)F.O=C(O)C(F)(F)F
Percent Effect (30.3 µM, […]): 6.262%

COCCN1CCN(S(C)(=O)=O)Cc2ccc(C)nc21.O=C(O)C(F)(F)F
Percent Effect (30.3 µM, […]): -28.84%

COc1ccc(CNC(C)Cn2cccn2)c(OC)c1OC.Cl (configuration not stated)
Percent Effect (30.3 µM, […]): 4.713%
Percent Effect (10 mM, 10 mM as filed; unlikely as a test dose): -54.3%

COc1cc(CNCC(O)c2ccc(C)cc2)cc2c1OCCO2.Cl (configuration not stated)
Percent Effect (30 µM, 30.03 µM): 42.56%

COc1cc(CNCC(O)c2ccc(C)cc2)cc2c1OCO2.Cl (configuration not stated)
Percent Effect (30.3 µM, […]): 100.7%

COc1cc(CNCC(O)c2cccc(F)c2)cc2c1OCO2.Cl (configuration not stated)
Percent Effect (30.3 µM, […]): 81.63%

COc1cc(CNC(C)Cn2ccnc2)cc2c1OCO2.Cl (configuration not stated)
Percent Effect (30.3 µM, […]): 4.669%

COc1cc(CNCC(O)c2ccc(F)c(F)c2)cc2c1OCO2 (configuration not stated)
Percent Effect (30 µM, 30.03 µM): 4.493%

COc1cc(CNC(C)Cn2cccn2)cc2c1OCO2.Cl (configuration not stated)
Percent Effect (30.3 µM, […]): -1.111%

Cl.Cl.c1cncc(COC[C@@H]2CCC[C@@]23CNCCO3)c1
Percent Effect (30.3 µM, […]): -44.98%

CC(C)N1CCC2(CC1)C(=O)N(CCN(C)C)c1ccccc12.O=C(O)C(F)(F)F.O=C(O)C(F)(F)F
Percent Effect (30.3 µM, […]): 5.685%

O=C(O)C(F)(F)F.O=C(O)C(F)(F)F.O=C(O)C(F)(F)F.c1ccc(CN2CC[C@@H]3[C@@H](CO[C@@H]3CNc3ncccn3)C2)nc1
Percent Effect (30.3 µM, […]): -6.943%

COc1ccc(CN2C[C@@H]3OCCN(c4ncccn4)[C@@H]3C2)cc1.O=C(O)C(F)(F)F.O=C(O)C(F)(F)F
Percent Effect (30 µM, 30.03 µM): -40.73%

COc1cc2nc(NCc3ccc(C)nc3)nc(N)c2cc1OC
Percent Effect (30.3 µM, […]): 100.6%

O=C(C[C@@H]1COC[C@H]2CN(C3CCC3)C[C@@H]12)NCc1cccnc1.O=C(O)C(F)(F)F.O=C(O)C(F)(F)F
Percent Effect (30.3 µM, […]): 12.19%

COc1ccc(CCNCc2c(C)nn(C)c2N(C)C)cc1OC.Cl
Percent Effect (30.3 µM, […]): -31.69%

O=C(c1cnn2c1OCCC2)N1CCC2(CC1)OCCO2
Percent Effect (30 µM, 30.03 µM): 55.16%

O=C(c1ccccc1-n1cnnn1)N1CCC2(CC1)OCCO2
Percent Effect (30 µM, 30.03 µM): -25.19%

From ChEMBL document CHEMBL3988442, “University of Dundee, Small-Polar-MMV Screening Library” (2021)
